Shown is part of a subset that was picked to be rich in hits.
RmlC RmlD mix: RmlC/RmlD inhibition, mixture screen | RmlC/RmlD coupled enzyme inhibition, 384-well mixture HTS | inhibition, % at 5.5 µM | hit rate 0.39% among 110,000; in the data active = inhibition above about 30%, passing the limit was not always enough; inconclusive = no clear call, values can overlap the other calls
HIV RNase H inh-1: blocks HIV-1 RNase H cleavage of RNA/DNA duplex; inhibition, % at 10 µM; hit rate 1.9% among 65,000; RT-RNase H RNA/DNA duplex cleavage, fluorescence; AID 565; P04585; in the data active = inhibition above about 50%
HIV RNase H inh-2: confirmation of HIV-1 reverse transcriptase RNase H inhibitors. shares compounds with HIV RNase H inh-1. Recombinant RT RNase H, fluorescent RNA/DNA duplex cleavage. inhibition, % at 10 µM. hit rate 39% among 1,000. AID 651; in the data active = inhibition above about 48%; inconclusive = no clear call, values can overlap the other calls
* marks the source's active call; other numbers are inactive results; ? = inconclusive; nt = not tested or not shown.

SMILES | RmlC RmlD mix | HIV RNase H inh-1 | HIV RNase H inh-2
CCc1nccn1S(=O)(=O)c1cc(Br)ccc1OC | 6 | -52 | nt
O=C(NC1CCCC1)c1sc(=S)n2c1[nH]c(=O)c1ccccc12 | 5 | 30 | nt
COc1nc(-c2ccc(Cl)cc2)ccc1-c1noc(-c2ccncc2)n1 | nt | 64* | 48
COc1cc(/C=C\C(=O)OCn2nnc3ccccc3c2=O)cc(OC)c1OC | 4 | nt | nt
CN(C)S(=O)(=O)c1ccc(S(=O)(=O)Nc2ccc3c(c2)oc2ccccc23)cc1 | 6 | -3 | nt
O=c1c(O)c(-c2ccc(O)cc2O)oc2cc(O)cc(O)c12 | nt | 75* | 59*
CCN(CC)c1ccc(-c2nn3c(-c4n[nH]c5c4CCC5)nnc3s2)cc1 | -46 | 48 | nt
COc1cc(SC#N)ccc1N=Cc1c(C)[nH]n(-c2ccc(C)cc2C)c1=O | 7 | nt | nt
CCOc1ccc(Nc2oc(-c3ccco3)nc2C#N)cc1 | -15 | -8 | nt
COC(=O)C(C)Sc1nc2c(c(=O)n(C)c(=O)n2C)n1CCC(C)C (stereo not drawn) | nt | 4 | nt
CCCCNC(=O)c1cc2c(=O)n3cccc(C)c3nc2n(CCN2CCOCC2)c1=N | nt | -16 | nt
c1ccc2[nH]c(SN3CCOCC3)nc2c1 | 13 | 91* | 66*
CC(C)C[C@@H](CSc1ccc(Br)cc1)N1CCN(C)CCC1=O | 6 | nt | nt
CCOCCCNC(=O)c1ccc(Br)cc1 | -11 | nt | nt
Cc1nnc(NC(=O)CSc2nc(C(C)C)nc3sc(C)c(C)c23)s1 | -5 | nt | nt
Cn1c(=O)c2c(SCc3ccccc3)nc(-c3ccco3)nc2n(C)c1=O | -6 | 52* | 13
COC(=O)c1ccc2c(=O)n(Cc3ccco3)c(SCC(=O)Nc3ccc(C)c(Cl)c3)nc2c1 | 15 | 85* | 76*
COc1ccc(OC)c2sc(N3CCN(c4ccccc4)CC3)nc12 | 5 | 75* | 43
COc1cc(CNn2nnnc2N)ccc1OCc1c(Cl)cccc1Cl | -11 | nt | nt
S=C(Nc1ccccn1)c1ccccn1 | -16 | 73* | 68*
Nn1c(SCC(=O)Nc2ccc3c(c2)OCO3)nnc1-c1ccncc1 | nt | 11 | nt
CCOc1ccc(C2C(C#N)=C(N)SC(N)=C2C#N)c(OCC)c1 | 4 | 72* | 19
O=C(Nc1ccccc1)c1ccccc1CCc1ccccc1 | -29 | nt | nt
O=C(CSc1nnc(-c2ccccn2)n1Cc1ccccc1)Nc1ccc2c(c1)OCO2 | 4 | 77* | 6
Cc1c(NC(=O)OCCNC(=O)Nc2ccccc2)sc(=S)n1C | 9 | -1 | nt
SMILES | RmlC RmlD mix | HIV RNase H inh-1 | HIV RNase H inh-2
c1ccc2c(NC3=NCCCCS3)cccc2c1 | -15 | nt | nt
O=C(CSC1=NC(=O)C(Cc2ccccc2)C(=O)N1)Nc1ncccn1 (stereo not drawn) | 19 | -8 | nt
Cc1ccc(C(=O)CC(C(=O)O)n2ccc(C)n2)cc1 (stereo not drawn) | 5 | -4 | nt
O=C(O)C1CSCN1S(=O)(=O)c1cccc2nsnc12 (stereo not drawn) | 4 | 62* | -3
CC(C)c1ccc(C2CC(=O)N3CN(C)CSC3=C2C#N)cc1 (stereo not drawn) | -2 | 73* | 65*
CCCCCCCC(=O)N/N=C/c1cccnc1 | 41 | nt | nt
CCCCn1nnnc1SCC(=O)N(CC)CC | 3 | nt | nt
O=c1c(-c2ccc(O)cc2O)coc2cc(O)cc(O)c12 | 3 | nt | nt
C=CCSc1nc2c(c(=O)[nH]c(=O)n2C)n1CC | 3 | 69* | 75*
COc1ccc(NCc2nnc(SCC(=O)c3ccc(OC)cc3)o2)cc1 | -1 | nt | nt
O=C(Nc1ccccc1)C12CC3CC(C1)CC(n1cnc([N+](=O)[O-])n1)(C3)C2 | 5 | nt | nt
COc1ccc(C(=O)c2ccc(Br)cc2)cc1 | 6 | nt | nt
O=C1CCCC2=C1C(c1ccccc1O)C1=C(CCCC1=O)O2 | -7 | 11 | nt
COc1cc(C2c3c(oc4ccccc4c3=O)C(=O)N2Cc2ccco2)ccc1O (stereo not drawn) | -13 | nt | nt
COc1cccc(CN(CC(=O)NCC2CCCO2)C(=O)CCC(=O)Nc2cc(C)on2)c1 (stereo not drawn) | 48 | -1 | nt
CS/C(=N\S(=O)(=O)c1cccs1)NC(=O)CSc1nc2ccccc2s1 | -15 | 73* | 35
CNC(=O)/C(C#N)=c1\s/c(=C/C(=O)OC)c(=O)n1-c1ccccc1 | -3 | nt | nt
COc1cccc(NC(=S)N2CCN(C/C=C/c3ccccc3)CC2)c1 | -10 | nt | nt
O=C1NC(c2cccs2)Nc2sc3c(c21)CCCC3 (stereo not drawn) | 15 | 94* | 34
Cc1cc(=O)[nH]c(SCC(=O)O)c1C#N | 1 | nt | nt
COc1ccccc1NC(=O)c1sc2nc(-c3ccco3)ccc2c1N | 10 | 84* | 45
